{"source": "the supplement of paper PMC13094657", "note": "± gives the standard deviation of the averaged measurements."}
{"test_system": "MDA-MB-231", "assay": "kynurenine production, fold change vs DMSO IFNg/TNF control; higher = more kynurenine produced (less inhibition)", "conditions": "pre-treatment time: 18 h then 24 h IFNg/TNF", "summary_of_the_method": "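After trichloroacetic acid and p-dimethylaminobenzaldehyde treatment, supernatants were read at 492 nm, with 0–100 μM standards. These came from MDA-MB-231 cells (7 × 10^4/well, 96-well plates) pre-treated 18 h with natural products in 0.1% DMSO and then exposed 24 h to IFNγ (1 U/ml) and TNF (6.25 ng/ml) at 37°C. Values for kynurenine production are fold changes over same-plate cytokine-stimulated vehicle wells, averaged over duplicate plates in the first screening round.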"}
{"smiles": "C[C@@H]1O[C@@H](O[C@H]2[C@H](OC(=O)[C@]34CCC(C)(C)C[C@H]3C3=CC[C@@H]5[C@@]6(C)C[C@H](O)[C@H](O[C@@H]7O[C@H](CO)[C@@H](O)[C@H](O)[C@H]7O)[C@@](C)(CO)[C@@H]6CC[C@@]5(C)[C@]3(C)C[C@H]4O)OC[C@H](O)[C@@H]2O)[C@H](O)[C@H](O)[C@H]1O[C@@H]1OC[C@@H](O)[C@H](O[C@@H]2OC[C@](O)(CO)[C@H]2O)[C@H]1O", "note": "[Polygalacin D] (compound dose: 10 uM)", "kynurenine production": "0.382 ± 0.056"}
{"smiles": "CC(=O)O[C@H]1C(=O)[C@@]2(C)[C@H]([C@H](OC(=O)c3ccccc3)[C@]3(O)C[C@H](OC(=O)[C@H](O)[C@@H](NC(=O)c4ccccc4)c4ccccc4)C(C)=C1C3(C)C)[C@]1(OC(C)=O)CO[C@@H]1C[C@@H]2O", "note": "[7-epi-Taxol] (compound dose: 10 uM)", "kynurenine production": "0.3 ± 0.026"}
{"smiles": "C=C1C(=O)O[C@H]2[C@H]1CC/C(C)=C/CC[C@@]1(C)O[C@@H]21", "note": "[Parthenolide] (compound dose: 10 uM)", "kynurenine production": "0.309 ± 0.064"}
{"smiles": "O[C@@H]1[C@@H](O)[C@@H](OC/C=C/c2ccccc2)O[C@H](CO[C@@H]2OC[C@H](O)[C@H](O)[C@H]2O)[C@H]1O", "note": "[Rosavin] (compound dose: 10 uM)", "kynurenine production": "0.882 ± 0.2"}
{"smiles": "CC1(C)[C@@H](O[C@H]2O[C@H](C(=O)O)[C@@H](O)[C@H](O)[C@H]2O[C@@H]2O[C@H](C(=O)O)[C@@H](O)[C@H](O)[C@H]2O)CC[C@]2(C)[C@H]3C(=O)C=C4[C@@H]5C[C@@](C)(C(=O)O)CC[C@]5(C)CC[C@@]4(C)[C@]3(C)CC[C@@H]12", "note": "[Glycyrrhizic acid] (compound dose: 10 uM)", "kynurenine production": "0.842 ± 0.057"}
{"smiles": "CC(CCC(OC1OC(CO)C(O)C(O)C1OC1OC(CO)C(O)C(O)C1O)C(C)(C)O)C1CCC2(C)C3CC=C4C(CCC(OC5OC(COC6OC(CO)C(O)C(O)C6O)C(O)C(O)C5O)C4(C)C)C3(C)C(O)CC12C", "note": "(stereo not given) [Mogroside IV] (compound dose: 10 uM)", "kynurenine production": "1.12 ± 0.23"}
{"smiles": "C=C1C[C@@]23CC[C@H]4[C@@](C)(CCC[C@@]4(C)C(=O)O[C@@H]4O[C@H](CO)[C@@H](O)[C@H](O)[C@H]4O)[C@@H]2CC[C@]1(O[C@@H]1O[C@H](CO)[C@@H](O)[C@H](O)[C@H]1O[C@@H]1O[C@H](CO)[C@@H](O)[C@H](O)[C@H]1O)C3", "note": "[Stevioside] (compound dose: 10 uM)", "kynurenine production": "0.959 ± 0.14"}
{"smiles": "C=C1C(=O)O[C@@H]2/C=C(\\C)C[C@@H]3C=C(C[C@H](OC(=O)/C(C)=C\\C)[C@@H]12)C(=O)O3", "note": "[Scabertopin] (compound dose: 10 uM)", "kynurenine production": "0.182 ± 0.087"}
{"smiles": "CC(C)=CCC[C@@H](C(=O)O)[C@H]1CC[C@@]2(C)C3=CC[C@H]4C(C)(C)[C@@H](O)CC[C@]4(C)C3=CC[C@]12C", "note": "[3-Dehydrotrametenolic acid] (compound dose: 10 uM)", "kynurenine production": "0.83 ± 0.085"}
{"smiles": "CC(CCC(OC1OC(COC2OC(CO)C(O)C(O)C2O)C(O)C(O)C1OC1OC(CO)C(O)C(O)C1O)C(C)(C)O)C1CCC2(C)C3CC=C4C(CCC(OC5OC(COC6OC(CO)C(O)C(O)C6O)C(O)C(O)C5O)C4(C)C)C3(C)C(=O)CC12C", "note": "(stereo not given) [11-oxo-mogroside V] (compound dose: 10 uM)", "kynurenine production": "1.33 ± 0.053"}
{"smiles": "CC1(C)C[C@@H](O)[C@]2(C)CC[C@]3(C)C(=CC[C@@H]4[C@@]5(C)CC[C@H](O)[C@](C)(CO)[C@@H]5CC[C@]43C)[C@@H]2C1", "note": "[Soyasapogenol B] (compound dose: 10 uM)", "kynurenine production": "0.744 ± 0.025"}
{"smiles": "CC(=O)O[C@@]1(C)C[C@@H](O)[C@]2(O)C=CO[C@@H](O[C@@H]3O[C@H](CO)[C@@H](O)[C@H](O)[C@H]3O)[C@@H]21", "note": "[8-O-Acetylharpagide] (compound dose: 10 uM)", "kynurenine production": "0.906 ± 0.076"}
{"smiles": "O=C(O)C1=CO[C@@H](O[C@@H]2O[C@H](CO)[C@@H](O)[C@H](O)[C@H]2O)[C@H]2[C@@H]1C=C[C@]2(O)CO", "note": "[Monotropein] (compound dose: 10 uM)", "kynurenine production": "0.846 ± 0.13"}
{"smiles": "CC(C)=CCC/C(C)=C/C=O", "note": "[Citral] (compound dose: 10 uM)", "kynurenine production": "0.864 ± 0.074"}
{"smiles": "C=C1C[C@]23C[C@@]1(O)CC[C@H]2[C@@]12C=C[C@H](O)[C@@](C)(C(=O)O1)[C@H]2[C@@H]3C(=O)O", "note": "[Gibberellic acid] (compound dose: 10 uM)", "kynurenine production": "0.799 ± 0.11"}
{"smiles": "C[C@@H]1CC[C@H]2C(C)(C)[C@H]3C[C@@]12CC[C@@]3(C)O", "note": "[Cedrol] (compound dose: 10 uM)", "kynurenine production": "1.06 ± 0.019"}
{"smiles": "C=C[C@]1(C)CC[C@@H](C(=C)C)C[C@H]1C(=C)C", "note": "[β-Elemene] (compound dose: 10 uM)", "kynurenine production": "0.8 ± 0.11"}
{"smiles": "CC1(C)CC[C@]2(C(=O)O)CC[C@]3(C)C(=CC[C@@H]4[C@@]5(C)CCC(=O)C(C)(C)[C@@H]5CC[C@]43C)[C@@H]2C1", "note": "[Oleanonic acid] (compound dose: 10 uM)", "kynurenine production": "1.136 ± 0.0017"}
{"smiles": "CO[C@@H]1C=C2[C@@H]3CC(C)(C)CC[C@]3(CO)[C@H](O)C[C@@]2(C)[C@]2(C)CC[C@H]3[C@](C)(CO)[C@@H](O[C@@H]4O[C@H](C)[C@H](O)[C@H](O[C@@H]5O[C@H](CO)[C@@H](O)[C@H](O)[C@H]5O)[C@H]4O)CC[C@]3(C)[C@@H]12", "note": "[Saikosaponin B4] (compound dose: 10 uM)", "kynurenine production": "0.923 ± 0.21"}
{"smiles": "CC1(C)C2CC=C(C=O)C1C2", "note": "(single isomer, unassigned; (-)) [(-)-Myrtenal] (compound dose: 10 uM)", "kynurenine production": "0.941 ± 0.084"}
{"smiles": "C[C@H]1COC2=C1C(=O)C(=O)c1c2ccc2c1CCCC2(C)C", "note": "[Cryptotanshinone] (compound dose: 10 uM)", "kynurenine production": "0.3818 ± 0.0038"}
{"smiles": "C=C1CCC[C@]2(C)C[C@]3(O)OC(=O)C(C)=C3C[C@@H]12", "note": "[Atractylenolide III] (compound dose: 10 uM)", "kynurenine production": "0.763 ± 0.15"}
{"smiles": "C=C1[C@H](OC(=O)c2cccnc2)C[C@H]2[C@@H](/C=C(\\C)C(=O)[C@@]3(OC(C)=O)C[C@H](C)[C@H](OC(=O)c4ccccc4)[C@@H]3[C@H]1OC(C)=O)C2(C)C", "note": "[Euphorbia factor L9] (compound dose: 10 uM)", "kynurenine production": "0.226 ± 0.028"}
{"smiles": "CC1CCC(C(C)C)C(O)C1", "note": "(single isomer, unassigned; (-)) [(-)-Menthol] (compound dose: 10 uM)", "kynurenine production": "0.988 ± 0.27"}
{"smiles": "C[C@H]1[C@H](C)CC[C@]2(C(=O)O)CC[C@]3(C)C(=CC[C@@H]4[C@@]5(C)C[C@@H](O)[C@H](O)C(C)(C)[C@@H]5CC[C@]43C)[C@H]12", "note": "[Corosolic acid] (compound dose: 10 uM)", "kynurenine production": "1.19 ± 0.13"}
